Data from PubChem BioAssay AID618 (Sanford-Burnham Center for Chemical Genomics, 2007).
The whole screen tested about 87,000 compounds, of which about 540 (0.62%) were called active. The rule behind the calls is not given here. The list comes from a sample in which actives are over-represented; it also holds similar structures and randomly drawn compounds. Results with a measured potency or affinity are listed apart.

Assay: MT1-MMP gene expression reporter suppression – cell-based, luciferase reporter, luminescence (AID 618);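 note: actives suppress MT1-MMP promoter-driven transcription so potencies describe inhibitors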
Details: MT1-MMP promoter luciferase reporter cells

Compound	outcome
Cc1ccc(-c2nnc(Nc3ccccc3)o2)cc1	active
COc1ccc2oc(=O)c(-c3nc(C)cs3)cc2c1	inactive
CCCNC(=O)Cn1cnc2sc(C(=O)NCCN(CC)CC)c(C)c2c1=O	inactive
Cc1nc2cc(-c3cccc(F)c3)nn2c(C)c1CCC(=O)N1CCN(c2ccccn2)CC1	inactive
CCOc1ccc(OCc2cccc(C(=O)N3CCOCC3)c2)cc1	active
CCCCNc1ncnc2c1cnn2-c1ccccc1	inactive
O=C1C2CC=C(Cl)CC2C(=O)N1CCc1ccccc1 (stereo unspecified)	inactive
CC(C)(C)NC(=O)CC(c1ccccc1)c1ccccc1O (stereo unspecified)	inactive
CC(C)(C)NCC(O)COc1ccccc1C(=O)CCc1ccccc1 (stereo unspecified)	inactive
Cc1cc(C)n(-c2ccc3cccc(NS(C)(=O)=O)c3n2)n1	inactive
CCOC(=O)c1[nH]c(C)c(C(=O)Nc2cc(Cl)ccc2C)c1C	active
O=S(=O)(Nc1nnc(-c2ccccc2)s1)c1ccc(Cl)cc1	inactive
COc1ccc(CC(=O)Nc2cc(C)ccn2)cc1	inactive
Nc1ccc(Oc2ccc([N+](=O)[O-])cc2[N+](=O)[O-])cc1	inactive
CC(=O)NCCOc1cccc(OCCNC(C)=O)c1	inactive
CCOc1ccccc1NC(=O)CN(c1ccc(OC)cc1)S(=O)(=O)c1c(C)noc1C	inactive
N#CC1=C(N)SC(N)=C(C#N)C1C1CC=CCC1 (stereo unspecified)	inactive
COc1cccc(-c2nc3ccc(O)cc3c(=O)o2)c1	inactive
CC(C)CN1C(=O)c2ccc(NC(=O)c3cccs3)cc2C1=O	inactive
Cc1ccc(C2C(C#N)=C(N)Oc3n[nH]c(C)c32)cc1 (stereo unspecified)	inactive
CCc1ccc(-c2nn[nH]n2)cc1	inactive
CS(=O)(=O)c1ccc2nc(NC(=O)c3ccco3)sc2c1	inactive
Cc1nnc(NCCc2ccccc2)[nH]c1=O	inactive
Cc1cc(/C=N/n2cnnc2)c(C)n1-c1ccc(OCc2ccccc2F)cc1	inactive
c1cncc(CNc2c3c(nc4nnnn24)CCCC3)c1	inactive

Compound	outcome
Cc1cc(C)n(C(=O)CN2C(=O)c3ccccc3C2=O)n1	inactive
Cn1cnnc1SCC(=O)Nc1ccccc1	inactive
c1ccc(CCNc2nc3ccccc3s2)cc1	inactive
COc1cccc(-c2nc(-c3ccccn3)no2)c1OC	inactive
Nc1cc(N)cc(-c2nc3ccccc3o2)c1	inactive
O=C(CC(=O)c1cc(Cl)ccc1O)c1ccccc1	inactive
CCN(C(=O)CN1CCN(c2ccccc2OC)CC1)c1c(N)n(Cc2ccccc2)c(=O)[nH]c1=O	inactive
Cc1cccc2cc(CN(Cc3cccs3)C3(c4nnnn4C4CCCC4)CCCC3)c(=O)[nH]c12	inactive
CCOC(=O)CON1C(=O)c2ccccc2C1=O	inactive
CCOc1ccc(-c2nc(-c3ccncc3)no2)cc1OCC	inactive
Nc1nc(Nc2ccccc2)nc2ccccc12	active
Cc1ccc(N=Cc2ccc(N(C)C)cc2)cc1	inactive
O=C(Cc1ccccc1)Nc1nc2ccccc2[nH]1	inactive
Cc1cc2nc(NC3=NCN(CCCN4CCOCC4)CN3)nc(C)c2cc1C	inactive
COc1cc(-c2nc(-c3cccc(C)c3)no2)cc(OC)c1OC	inactive
O=S(=O)(c1ccc(S(=O)(=O)N2CCCC2)cc1)N1CCCCCC1	inactive
Cc1noc(NS(=O)(=O)c2ccc(NC(=O)CSc3nc4ccccc4[nH]3)cc2)c1C	inactive
NC(=O)CSc1nnc2sc3ccccc3n12	inactive
Cc1ccnn1CC(=O)N/N=C/c1ccco1	inactive
COc1ccc(/C=N/n2c(N)nc3ccccc32)cc1OC	inactive
CCN1C(c2ccc(F)cc2)=CS/C1=C(\C#N)c1nnc2n1-c1ccccc1SC2	inactive
Nc1ccc2nc(-c3ccccc3)[nH]c2c1	inactive
CN1/C(=C\C(=O)COC(=O)CN2C(=O)C3CC=CCC3C2=O)C(C)(C)c2ccccc21 (stereo unspecified)	inactive
C/C(=C\C(=O)c1cccnc1)Nc1ccc(C(=O)O)cc1	inactive
Cc1ccc2[nH]c(=O)c(-c3noc(C(C)C)n3)cc2c1	inactive

Compound	outcome
c1cc(-c2nc3cc(Cc4ccc5oc(-c6ccncc6)nc5c4)ccc3o2)ccn1	inactive
COc1ccc2c(CSc3nc4nc(C)cc(C)n4n3)cc(=O)oc2c1	inactive
CCOC(=O)c1c(C)c(C(=O)NC2CCCCC2)c(C)n1CC	inactive
COc1ccc(-c2nc(-c3ccncc3)no2)cc1OC	inactive
Cc1noc(C)c1CSc1nc2ccccc2c(=O)n1-c1ccc(Cl)cc1	inactive
CCOC(=O)c1cccc(NC(=O)c2cccnc2)c1	inactive
N#CC1=C(N)Oc2cc3ccccc3cc2C1c1cccnc1 (stereo unspecified)	inactive
CC(=O)Nc1cc2nn(-c3ccccc3)nc2cc1Cl	inactive
CC(=O)NC1CC2CCCC(C1)N2C(=O)Nc1ccccc1 (stereo unspecified)	inactive
COC(=O)C1=C(C)N(CCCC(=O)O)C(=O)NC1c1ccccc1Cl (stereo unspecified)	inactive
FC(F)(F)c1cc(-c2ccco2)nc(-n2cnc3ccccc32)n1	inactive
CCOC(=O)CSC1=C(C#N)C(c2ccc(Cl)cc2)CC(=O)N1 (stereo unspecified)	inactive
Cc1c(C(=O)N2CCOCC2)[nH]c2c1C(=O)CC(c1ccccc1Cl)C2 (stereo unspecified)	inactive
Cc1cc(N/C=C/C(=O)c2ccc(Br)cc2)no1	inactive
CCOC(=O)c1[nH]c2c(c1C)C(=O)CC(c1ccc(F)cc1)C2 (stereo unspecified)	active
N#CCc1nc2n(n1)Cc1ccccc1-2	inactive
COc1ccc2[nH]c3nc(SCc4nnc(-c5ccccc5)o4)nnc3c2c1	inactive
COc1ccc(S(=O)(=O)Nc2nnc(C(C)(C)C)s2)cc1	inactive
c1ccc(SCc2nc(-c3ccccn3)no2)cc1	inactive
COc1ccc(NC(=O)CN(C2CCCCC2)S(C)(=O)=O)cc1OC	inactive
COc1cc(OC)cc(-c2nc3ccccc3s2)c1	inactive
CCC(=O)c1ccccc1OCCCn1cncn1	inactive
CCSc1n[nH]c2nc3c(c(=O)n12)C1(CCCC1)Cc1ccccc1-3	inactive
O=C(O)c1ccc(COc2ccc(Cl)cc2)o1	inactive
FC(F)(F)c1cc(-c2ccco2)nc(-n2nnc3ccccc32)n1	inactive

Compound	outcome
Cc1oc(C)c(C(=O)Nc2ccc(CC(=O)O)cc2)c1C(=O)Nc1ccc(CC(=O)O)cc1	inactive
COc1ccc(OC)c(S(=O)(=O)NC2CCCCC2)c1	inactive
Cc1cccc(NC(=O)CCc2ccc(C)o2)c1	inactive
CCC(C)(C)n1nnnc1C(c1cc2ccc(OC)cc2[nH]c1=O)N1CCc2ccccc21 (stereo unspecified)	inactive
Cc1oc(-c2ccccc2)cc1C(N)=O	inactive
Cc1cc(-c2csc(N)n2)c(C)n1C	inactive
COc1cc(OC)cc(C(=O)Nn2c(C)nc3ccccc3c2=O)c1	inactive
CCc1nnc(NC(=O)CSc2nc3c(cc2C#N)CCC3)s1	inactive
CCOC(=O)N1CCN(C(=O)Cn2cc3c(n2)CCCC3)CC1	inactive
c1ccc(-c2nnc(-c3ccccn3)nc2NC2CCCCC2)cc1	active
COc1ccc(N/C=C\C(=O)c2ccc3c(c2)OCO3)cc1	inactive
CN(C)CCCNC(=O)c1ccc(-c2ccccc2)cc1	inactive
O=C(Nc1nc2ccccc2[nH]1)C1CCCO1 (stereo unspecified)	inactive
CC(=O)NCCSCCNC(C)=O	inactive
Cc1cc(C)nc(SCCn2c(N(C)Cc3ccccc3)nc3c2c(=O)n(C)c(=O)n3C)n1	inactive
CCOc1ccc(-c2nnc(NC3=NCCCCC3)o2)cc1	inactive
CC(=O)Nc1ccc2nc(-c3ccccn3)[nH]c2c1	inactive
Cc1nnc(SCC(=O)Nc2cc(C(F)(F)F)ccc2N2CCOCC2)o1	inactive
Cc1ccccc1OCC(=O)Nn1c(COc2ccccc2)nc2ccccc2c1=O	inactive
CC(=O)Nc1ccccc1OCC(=O)c1cc(C)n(Cc2cccs2)c1C	inactive
Cc1ccc(CNC(=O)[C@H]2C[C@@H]2[C@H](NP(=O)(c2ccccc2)c2ccccc2)c2ccccc2)o1	inactive
COC(=O)C12CC3CC(C1)CC(n1cnc(Cl)n1)(C3)C2	inactive
CC1CN/C(=C\C(=O)c2ccc(Cl)cc2)C(=O)N1 (stereo unspecified)	inactive
Cc1ccc(N/C=C/C(=O)c2ccc(C)cc2)cc1	inactive
Cc1cccc(OCCn2c(=O)sc3ccccc32)c1	inactive

Compound	outcome
CS(=O)(=O)N(Cc1ccccc1)c1ccccc1C(=O)N1CCN(c2ccccc2)CC1	inactive
Cc1nnc(Sc2nc(Sc3nnc(C)s3)nc(N3CCN(C)CC3)n2)s1	active
CCN1CCN(/C=N/c2nc3c(s2)CCCC3)CC1	active
Cn1c(=N)n(CC(=O)O)c2ccccc21	inactive
Cc1ccccc1-c1nc2cc(N)ccc2o1	inactive
Cc1nc(SCC(=O)NC2CCCC2)[nH]c(=O)c1Cc1ccccc1	inactive
C=CCOc1cc(C)nc(-c2ccccc2O)n1	inactive
COC(=O)CSc1nsc(SCC(=O)OC)n1	inactive
CCCC(=O)Nc1ccc(NC(=O)c2ccccn2)cn1	inactive
Clc1c(CSc2nc3ccccc3o2)nc2sccn12	inactive
Cc1ncc(S(=O)(=O)c2ccc(Cl)cc2)c(-c2ccccc2)n1	inactive
O=C(Nc1nccs1)c1ccc(COc2ccccc2Br)o1	inactive
O=C(CC(Nc1ccc(Cl)cc1)C(=O)O)c1ccccc1 (stereo unspecified)	inactive
CC(=O)N(C(C)=O)C1=C(C#N)C2(CCCCC2)Cc2ccccc21	inactive
O=C1c2ccccc2S(=O)(=O)N1Cc1cc(=O)n2ccsc2n1	inactive
Cc1cccc(NC(=O)CSCc2c(C)noc2C)c1C	inactive
CCCCOC(=O)Nc1ccc(C(N)=O)cc1	inactive
CCc1ccc(NC(=O)c2noc3c2CCCCC3)cc1	inactive
O=C(COc1ccc2ccccc2c1)NC1CC1	inactive
CC(CNS(=O)(=O)c1cc(Cl)ccc1Cl)CN(C)C (stereo unspecified)	inactive
COc1ccc(N=C2NN=C(c3ccc4c(c3)OCCO4)CS2)cc1	inactive
